“And” between values parts separate entries of the source, which are not always exact repeats. Identical values can stand only once. Some structures have more than one record in an assay (separate samples or runs), and their calls can disagree. The source made the active and inactive calls. Rule for the calls: active = hit-call score of the fitted dose curve at least 0.9, where 1 is the maximum; inactive = score below 0.9.
How the values were obtained:
[1] = read-out: Matrix Metallopeptidase 3 (MMP3), MMP3 (gene 4314); assay: BSK_BF4T_MMP3: BioMAP Diversity Plus: BF4T Assay for Matrix Metallopeptidase 3 (MMP3) Biomarker Activity (AID 2284271); conditions: primary human bronchial epithelial cells with fibroblasts
In short: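 MMP-3 level read by ELISA after 24 h chemical exposure of bronchial epithelial cell/dermal fibroblast co-cultures, fitted upward relative to DMSO. Parallel cultures stained with 0.1% SRB after TCA fixation gauge overt cytotoxicity.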

[2] = read-out: Tissue plasminogen activator (tPA), PLAT (gene 5327); assay: BSK_BF4T_tPA: BioMAP Diversity Plus: BF4T Assay for Tissue plasminogen activator (tPA) Biomarker Activity (AID 2284272); conditions: primary human bronchial epithelial cells with fibroblasts
In short: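 tPA level quantified by ELISA at 24 h post-treatment in bronchial epithelial/dermal fibroblast co-cultures, gain of signal scored against DMSO baseline. Parallel cultures stained with 0.1% SRB (560 nm) to flag overt cytotoxicity.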

[3] = read-out: Plasminogen Activator Inhibitor-1 (PAI1), SERPINE1 (gene 5054); assay: BSK_BF4T_PAI1: BioMAP Diversity Plus: BF4T Assay for Plasminogen Activator Inhibitor-1 (PAI1) Biomarker Activity (AID 2284273); conditions: primary human bronchial epithelial cells with fibroblasts
In short: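 PAI-1 levels quantified by ELISA 24 h post-dosing in bronchial epithelial cell plus dermal fibroblast cultures. Signal gain referenced to DMSO baseline. Sulforhodamine B total-protein staining of parallel wells checked cytotoxicity.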

[4] = BSK_BF4T_SRB: Viability Assessment in the BioMAP Diversity Plus: BF4T Assay (AID 2284274); conditions: primary human bronchial epithelial cells with fibroblasts;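 for AC50: measured 24 h after compound addition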
In short: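 Cytotoxicity measured as total protein: cells fixed with 10% TCA, stained with 0.1% SRB, read at 560 nm. Bronchial epithelial/dermal fibroblast co-culture, 24 h after dosing, with positive-direction fitting relative to DMSO.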

[5] = read-out: urokinase Plasminogen Activator (uPA), PLAU (gene 5328); assay: BSK_BF4T_uPA: BioMAP Diversity Plus: BF4T Assay for urokinase Plasminogen Activator (uPA) Biomarker Activity (AID 2284275); conditions: primary human bronchial epithelial cells with fibroblasts
In short: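 uPA levels measured by ELISA at 24 hours in BF4T cultures (bronchial epithelial cells plus dermal fibroblasts) and compared with DMSO; cytotoxicity tracked in parallel cultures by sulforhodamine B staining.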

[6] = read-out: Matrix Metallopeptidase 9 (MMP9), MMP9 (gene 4318); assay: BSK_BF4T_MMP9: BioMAP Diversity Plus: BF4T Assay for Matrix Metallopeptidase 9 (MMP9) Biomarker Activity (AID 2284276); conditions: primary human bronchial epithelial cells with fibroblasts
In short: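 MMP-9 levels were measured by ELISA after 24 h exposure of bronchial epithelial cell/dermal fibroblast co-cultures, with DMSO as baseline. Parallel cultures were stained with 0.1% SRB after TCA fixation, read at 560 nm, to flag overt cytotoxicity.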

[7] = read-out: Interleukin-8 (IL8), CXCL8 (gene 3576); assay: BSK_IMphg_IL8: BioMAP Diversity Plus: IMphg Assay for Interleukin-8 (IL8) Biomarker Activity (AID 2284277); conditions: primary human endothelial cells with macrophages
In short: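 IL-8 levels were measured by ELISA 24 h after dosing in primary human venular endothelial cell–macrophage cultures, referenced to DMSO; parallel SRB staining monitored overt cytotoxicity.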

[8] = read-out: Intercellular Adhesion Molecule 1 (ICAM1), ICAM1 (gene 3383); assay: BSK_BE3C_ICAM1: BioMAP Diversity Plus: BE3C Assay for Intercellular Adhesion Molecule 1 (ICAM1) Biomarker Activity (AID 2284278); conditions: primary human bronchial epithelial cells
In short: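 hu bronchial epithelial primary cells, 24 h cpd exposure, ICAM-1 ELISA; gain-of-signal fit vs DMSO baseline.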

[9] = read-out: Interferon-inducible T-cell alpha chemoattractant (ITAC), CXCL11 (gene 6373); assay: BSK_BE3C_ITAC: BioMAP Diversity Plus: BE3C Assay for Interferon-inducible T-cell alpha chemoattractant (ITAC) Biomarker Activity (AID 2284279); conditions: primary human bronchial epithelial cells
In short: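 ELISA for I-TAC in primary human bronchial epithelial cultures 24 h post-treatment, fitted relative to DMSO baseline in positive direction. Cytotoxicity checked in parallel cultures by sulforhodamine B protein staining.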

[10] = read-out: Interleukin-8 (IL8), CXCL8 (gene 3576); assay: BSK_BE3C_IL8: BioMAP Diversity Plus: BE3C Assay for Interleukin-8 (IL8) Biomarker Activity (AID 2284280); conditions: primary human bronchial epithelial cells
In short: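 Measured at 24 h after treatment, IL-8 from human primary bronchial epithelial cells is determined by ELISA, and the response is modelled as increasing relative to DMSO negative control.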

Measured: AC50

O=C(O)C(F)(F)C(F)(F)C(F)(F)C(F)(F)C(F)(F)C(F)(F)F
active: [6] 24.6 µM | [7] 40.5 µM
inactive: [1] | [2] | [3] | [4] | [5] | [6] | [7] | [8] | [9] | [10]

O=C(O)C(F)(F)C(F)(F)C(F)(F)C(F)(F)C(F)(F)C(F)(F)C(F)(F)C(F)(F)C(F)(F)C(F)(F)F
inactive: [7]
active: [1] 5.26 µM and 3.33 µM | [2] 4.42 µM and 5.58 µM | [3] 5.2 µM and 6.13 µM | [4] 5.49 µM and 5.63 µM | [5] 6.49 µM and 6.17 µM | [6] 4.36 µM and 5.37 µM | [8] 5.73 µM and 6.33 µM | [9] 2.65 µM and 2.84 µM | [10] 4.19 µM and 3.81 µM

O=C(O)CCC(F)(C(F)(F)F)C(F)(F)F
inactive: all assays above

CC(=O)OC(c1ccccc1)C(Cl)(Cl)Cl (stereo not drawn)
inactive: [8] | [9] | [10]

COC(=O)Cc1ccccc1
inactive: [8] | [9] | [10]
